TRHR enhancer – allosterically enhances the human TRH receptor; P34981; TRHR cells, fluo-8 calcium fluorescence, EC20 TRH enhancement; enhancement, % at 2 µM; 360,000 tested, 0.66% active; AID 493056; in the data active = enhancement above about 30%
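Enhancer read-out: after compound pinning and an initial kinetic agonist-mode read, an EC20 of TRH (10 nM final) was injected and fluo-8 calcium signal (Ex 480/Em 530) followed at 1 s/cycle for 100 cycles in TRHR-expressing cells.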
D1 ag – activates the human D1 dopamine receptor. P21728. HEK293 T-REx D1 cells, calcium flux, agonist mode. activation, % at 2 µM. 360,000 tested, 1% active. AID 504660
Target sequence (P21728 whole entry, looked up): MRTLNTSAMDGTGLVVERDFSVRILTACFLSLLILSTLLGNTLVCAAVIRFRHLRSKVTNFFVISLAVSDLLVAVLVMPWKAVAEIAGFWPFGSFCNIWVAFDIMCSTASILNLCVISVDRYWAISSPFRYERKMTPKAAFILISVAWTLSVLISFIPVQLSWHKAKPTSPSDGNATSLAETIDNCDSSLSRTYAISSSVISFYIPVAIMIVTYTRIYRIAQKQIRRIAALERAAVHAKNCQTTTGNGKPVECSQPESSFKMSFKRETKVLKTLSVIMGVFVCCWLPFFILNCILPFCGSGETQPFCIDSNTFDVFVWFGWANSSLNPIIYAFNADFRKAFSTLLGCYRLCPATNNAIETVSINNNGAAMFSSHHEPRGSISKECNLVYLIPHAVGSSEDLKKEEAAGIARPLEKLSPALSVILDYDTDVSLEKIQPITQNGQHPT
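Inducible HEK293 T-REx D1 cells, force-coupled to calcium signalling, were plated at 4000 cells/well with tetracycline and held overnight at 30 C. After no-wash calcium dye loading, compound-evoked calcium rise over 180 s flagged agonists.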
D1 potentiator – enhances dopamine response at the human D1 receptor. HEK293 TREx D1 cells, calcium flux, dopamine EC20 potentiation. AID 504651. potentiation, % at 10 µM. P21728. 360,000 tested, 0.036% active; in the data active = potentiation above about 30%
D1 antag – blocks dopamine activation of the human D1 receptor. activity change, negative = inhibition, % at 10 µM. AID 504652. 360,000 tested, 3.2% active. HEK293 TREx D1 cells, calcium flux, dopamine EC80; active compounds read low. P21728; in the data active = activity change below about -30%
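Calcium flux readout: force-coupled, inducible Hek293 Trex D1 line, cells induced overnight at 30 C with tetracycline, dye-loaded 30–90 min at RT. Antagonism scored against EC80 dopamine challenge given 180 s after compound.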
TRHR ag – activates the human TRH receptor; P34981; TRHR cells, calcium flux fluo-8, FDSS agonist mode; activation, % at 2 µM; 360,000 tested, 0.18% active
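Steps: seed TRHR cells overnight; add fluo-8 no-wash Ca dye, RT 30 min–1.5 h; record 10 s baseline; pin-transfer compounds; monitor fluorescence 1 cycle/s for the agonist window. Calcium increases flag candidate agonists.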
Large screens that a line does not name were inactive. A selection: hits, their analogues and other compounds. The true share with any hit is near 4.7%. Rule as the data show it, unless noted: active = activation above about 30%; inactive = the rest.

CSc1ccc(COC(=O)CCS(=O)(=O)c2ccc(C)cc2)cc1	none
COC(=O)c1cnn(-c2ccc(C(=O)Nc3ccc(C(C)=O)cc3)cc2)c1N	none
COc1ccc(S(=O)(=O)Nc2ncccn2)cc1	D1 antag -44
CCC(=O)Nc1nc2n(n1)C(c1ccc(OC)cc1)C=C(c1ccccc1)N2 (stereo not given)	D1 ag 69
COc1ccc(CCC(=O)NCc2ccc3c(c2)CCN3C(=O)c2ccc(C)cc2)cc1	none
CCC(Sc1nc2nccnc2c(=O)n1Cc1ccc(C)cc1)C(=O)NC1CCCCC1 (stereo not given)	none
Cc1cccc(-c2nc(CCNC(=O)c3ccccc3Br)cs2)c1	D1 antag -39
N#CC(C#N)=C(Nc1ccc(F)cc1)SCc1cccc(Br)c1	D1 antag -42
O=C(/C=C/c1ccc2c(c1)OCO2)c1ccco1	none
CC(=O)c1ccc(NC(=O)CO/N=C(\C)c2cccs2)cc1	D1 antag -36
CC1CCN(CCCNS(=O)(=O)c2cc(Br)cc3c2N(C(=O)C2CC2)CC3)CC1	TRHR enhancer 32.6
O=C(Nc1ccc(N=Nc2ccccc2)cc1)c1ccc(Cl)cc1Cl	D1 antag -38.0
Cc1ccc(S(=O)(=O)N2CCC(C(=O)OCC(=O)N(C)C3CCCCC3)CC2)cc1C	D1 antag -38
C=CCn1c(=O)/c(=C/c2ccc(O)cc2)s/c1=C(/C#N)c1nnc2n1CCCCC2	D1 ag 50, TRHR ag 30
O=C(/C=C/c1ccnc2ccccc12)c1cccs1	none
COc1ccc(-c2nc3ccccc3s2)cc1NC(=O)c1cccc(F)c1	D1 antag -30.1
CCc1ccc(Nc2nc3ccccc3nc2NS(=O)(=O)c2ccccc2)cc1	D1 antag -48.6
CCNC(=S)Nc1ccc(Cl)cc1	none
COc1ccccc1C(=O)NCCSc1c(C)[nH]c2ccccc12	none
COC(=O)c1scc(-c2ccc(C)cc2)c1S(=O)(=O)N1CCN(c2cccc(OC)c2)CC1	none
COc1ccc(C(=O)/C=C/c2cn(CC(O)CN(CC(C)C)CC(C)C)c3ccccc23)cc1 (stereo not given)	none
O=C(NC1CCCCCC1)C1CCN(S(=O)(=O)c2ccc(F)cc2)CC1	none
COc1ccc(S(=O)(=O)NCCc2csc3nc(-c4cccc(C)c4)nn23)cc1F	none (no result: D1 antag)
Cc1nccn1CC(=O)O	none
COc1ccccc1NS(=O)(=O)c1ccc(Cl)c(NC(=S)NC(=O)C2CCCC2)c1	none
Cn1c(SCc2ccc(F)cc2)nc2ccc(C(=O)NCc3ccc(Cl)cc3)cc21	none
O=C(NCc1ccccc1)c1cc2ccc3cccnc3c2[nH]1	TRHR enhancer 31.1
Cc1cc(C)cc(N2C(=O)N(Cc3cccc(F)c3)c3ccccc3S2(=O)=O)c1	none
COc1ccc(OCc2n(CC(=O)OC3CC(C)CCC3C(C)C)c3ccccc3[n+]2C)cc1 (stereo not given)	D1 ag 33.8
Fc1ccc(Nc2nc(N3CCOCC3)c3ccccc3n2)cc1	none
COc1ccc(CNC(=O)Cn2c(SCC(=O)N(C)c3ccccc3)nc3ccccc32)cc1	none
CCOc1ccccc1N(CC(=O)N1CCOCC1)S(=O)(=O)c1ccccc1	TRHR ag 83
O=C(CN1CC(=O)Nc2ccccc21)Nc1ccc(F)c(F)c1	D1 antag -39
COc1ccc(NC(=O)CN(C)C(=O)c2cc(-c3cccs3)nn2-c2ccccc2)cc1	none
COc1ccc(-c2nn(-c3ccccc3)cc2/C=N/NC(=O)c2cccc(S(=O)(=O)Nc3ccccc3Cl)c2)cc1	D1 antag -36.4
CCCCOc1ccc(S(=O)(=O)Nc2ccc(-c3ccc(N4CCC(C)CC4)nn3)cc2)cc1	none
COC(=O)c1ccc(S(=O)(=O)NCc2ccc(OC)cc2)n1C	none
c1cncc(CNc2ncnc3ccc(-c4ccco4)cc23)c1	D1 antag -76.9
CCOC(=O)Cc1csc(NC(=O)CN(C)S(=O)(=O)c2cccc3cccnc23)n1	D1 antag -46 (no result: D1 potentiator)
O=C(NCCc1ccc([N+](=O)[O-])cc1)c1ccccc1	none

Bioassay records: PubChem, National Center for Advancing Translational Sciences (NCATS)
